MCF10A rereplic – inducers of DNA re-replication in MCF 10A breast cells. MCF 10A DNA re-replication, Hoechst nuclear intensity, 48 h. Potency, µM (highest dose often 46.1 µM), hits mostly activators. 350,000 tested, 2.9% active. AID 624296; also: nearly all actives have a fitted effect of over 50% in size
VP16 counter – inhibits Gal4-VP16 luciferase reporter, ROR gamma counter-screen | Drosophila S2 Gal4-VP16 UAS-luciferase, luminescence, 20 h | Potency, µM (highest dose often 53.6 µM), actives largely listed as inhibitors | 310,000 tested, 3.5% active;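 also: Gal4-VP16 expression switched on by copper sulfate through the metallothionein promoter; nearly all actives have a fitted effect of over 50% in size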
KB-3-1 cytotox – KB-3-1 parental cell cytotoxicity; 400,000 tested, 1.4% active; AID 1347075; KB-3-1 viability, CellTiter-Glo ATP luminescence, 72 h; Potency, µM (highest dose often 46.1 µM), most hits filed as cytotoxic; also: nearly all actives have a fitted effect of over 60% in size
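72 h, 37 °C compound treatment of KB-3-1 parental cells; CellTiter-Glo added, 10 min, luminescence read. Data corrected against DMSO-only plates and normalized before curve fitting.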
KB-V1 cytotox – kills drug-selected multidrug resistant KB-V1 cells; 400,000 tested, 3.4% active; KB-V1 MDR cells viability, CellTiter-Glo, 72 h; Potency, µM (titrated, usually from 46.1 µM), actives largely listed as cytotoxic; also: nearly all actives have a fitted effect of over 60% in size
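In this primary screen, KB-V1 cells overexpressing P-gp are incubated with library compounds (lowest to highest concentration) for 72 h at 37 degrees C before a luminescent ATP viability read.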
SW480 rereplic – DNA re-replication induction in SW480 cells; SW480 DNA re-replication, Hoechst DNA content imaging, 48 h; Potency, µM (doses to about 46.1 µM), actives largely listed as activators; 340,000 tested, 1.8% active; also: nearly all actives have a fitted effect of over 55% in size
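DNA re-replication was detected as more nuclei of elevated Hoechst intensity after 48 hr exposure to compound (23 nL pinned per well of 250 cells).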
RORg inh – ROR gamma (mouse) transcription inhibition; Drosophila S2 Gal4-RORgamma UAS-luciferase reporter, 20 h; Potency, µM (top dose mostly 53.6 µM), most hits filed as inhibitors; AID 2551; P51450; 310,000 tested, 5.4% active; also: nearly all actives have a fitted effect of over 60% in size
Target sequence (P51450 whole entry, looked up, the tested form may be a part): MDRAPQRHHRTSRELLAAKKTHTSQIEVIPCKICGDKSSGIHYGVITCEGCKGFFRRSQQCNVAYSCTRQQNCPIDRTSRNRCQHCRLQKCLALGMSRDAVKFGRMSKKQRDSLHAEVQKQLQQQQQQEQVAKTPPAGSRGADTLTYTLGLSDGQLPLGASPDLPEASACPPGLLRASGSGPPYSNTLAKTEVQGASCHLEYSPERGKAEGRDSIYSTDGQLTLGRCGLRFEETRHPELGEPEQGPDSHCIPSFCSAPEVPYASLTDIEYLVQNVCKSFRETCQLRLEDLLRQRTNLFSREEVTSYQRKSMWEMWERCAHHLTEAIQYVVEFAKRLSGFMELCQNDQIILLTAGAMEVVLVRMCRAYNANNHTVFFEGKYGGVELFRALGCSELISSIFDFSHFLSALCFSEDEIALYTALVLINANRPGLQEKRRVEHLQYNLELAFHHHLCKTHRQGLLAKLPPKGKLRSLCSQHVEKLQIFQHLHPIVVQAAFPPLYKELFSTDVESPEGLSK
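Stable Schneider cell line, Gal4 DNA-binding domain fused to ROR gamma, UAS-luciferase. Cmpd 1 hr RT → CuSO4 700 uM final → 20 hr RT → luciferase reagent 10 min → luminescence.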
Large screens that a line does not name were inactive. Shown are actives, neighbours in structure and some others; about 10% of the full set was active somewhere. Calls follow the shape of the dose curve; as a rule, active = well fitted curve in the direction sought with a large enough effect; inconclusive = small, poorly fitted or top-dose-only effect, or another doubt; inactive = no such curve, though single readings can be large; an effect the other way counts as inactive or inconclusive.

Cc1cccc(NC(=S)NNC(=S)NCc2ccccc2)c1	KB-V1 cytotox inconclusive
CCOC(=O)C1=C(CS(=O)(=O)c2ccc(F)c(C)c2)NC(=O)NC1c1ccccc1OC (centres undefined)	none (no result: MCF10A rereplic, VP16 counter, SW480 rereplic, RORg inh)
CCCNC(=O)C1(C)CCN(C(=O)c2ccc3snnc3c2)C1 (centres undefined)	none (no result: MCF10A rereplic, VP16 counter, SW480 rereplic, RORg inh)
CCCCC1(CC(=O)OCC)C(=O)N(c2ccccc2)N(c2ccccc2)C1=O	KB-V1 cytotox 4.6µM
CC(C)n1cnc2c(NCc3ccc(S(N)(=O)=O)cc3)nc(NCc3ccc(S(N)(=O)=O)cc3)nc21	none
N/C(=N\NC(=O)c1ccccc1Cl)c1cc2ccccc2oc1=O	VP16 counter inconclusive, RORg inh 14µM
O[C@@H]1CN(CC2CCCCC2)[C@@H](c2ccccc2)C[C@H]1n1cc(C2CC2)nn1	KB-3-1 cytotox 21µM, KB-V1 cytotox inconclusive (no result: MCF10A rereplic, VP16 counter, SW480 rereplic, RORg inh)
CC(C)=CCNc1ncnc2c1c(C#N)cn2C1OC(CO)C(O)C1O (centres undefined)	MCF10A rereplic 15µM, KB-3-1 cytotox inconclusive, KB-V1 cytotox inconclusive, SW480 rereplic inconclusive (no result: VP16 counter, RORg inh)
CC1CCN(Cc2c(C(=O)N/N=C/c3cc(Cl)ccc3O)nnn2-c2nonc2N)CC1	VP16 counter 4.5µM, KB-3-1 cytotox 2.1µM, KB-V1 cytotox inconclusive, RORg inh 3.5µM
O=[N+]([O-])c1ccc(O)c(-c2cc(C(F)(F)F)nc(-c3ccccc3)n2)c1	MCF10A rereplic inconclusive, VP16 counter 2.8µM, KB-3-1 cytotox 1.5µM, KB-V1 cytotox inconclusive, RORg inh 1.1µM
CCC(=O)c1ccc(OCCn2cncn2)cc1	none
Cc1cc(SCC(=O)N/N=C/c2ccc(O)cc2O)nc2ccccc12	VP16 counter inconclusive, KB-3-1 cytotox inconclusive, SW480 rereplic 12µM
Cc1ccc(-n2nc3c(N4CCC(C(=O)NCCc5ccccc5)CC4)nnc(C)c3c2C)cc1	none (no result: MCF10A rereplic, VP16 counter, SW480 rereplic, RORg inh)
Cc1ccc(C)c(NC(=S)Nc2ccc(S(=O)(=O)Nc3ncccn3)cc2)c1	VP16 counter inconclusive, KB-3-1 cytotox inconclusive, RORg inh inconclusive
COc1cccc(-c2cccc(NC(=O)C3CCN(Cc4ccc(CO)o4)CC3)c2)c1	KB-3-1 cytotox inconclusive
Cc1cc(C)nc(SCC(=O)Nc2ncc(Cc3cccc(Cl)c3)s2)n1	MCF10A rereplic inconclusive, VP16 counter inconclusive, KB-V1 cytotox 4.6µM
Cc1nn(C)c(C)c1/C=N/NC(=O)c1csc2ccccc12	none
COc1ccc2cc3cc(C(=O)NCc4ccc(C)cc4)oc3nc2c1	none (no result: MCF10A rereplic, VP16 counter, SW480 rereplic, RORg inh)
O=C1CS(=O)(=O)C2(C(=O)N(Cc3cccc(F)c3)c3ccccc32)N1c1ccccc1 (centres undefined)	none (no result: MCF10A rereplic, VP16 counter, SW480 rereplic, RORg inh)
CCOC(=O)c1c[nH]c(=S)n1C	RORg inh 11µM
CC(=O)c1ccc(OCc2nnn(CC(=O)O)c2-c2ccccc2)cc1	none (no result: MCF10A rereplic, VP16 counter, SW480 rereplic, RORg inh)
c1coc(Cn2c(SCc3nc4ccccc4[nH]3)nnc2-c2cnccn2)c1	KB-V1 cytotox inconclusive
Brc1ccc(-c2noc(-c3ccccn3)n2)o1	VP16 counter inconclusive, RORg inh inconclusive
O=C(CCC(=O)N/N=C/c1c[nH]c2ccccc12)NCc1ccccc1	none
CCn1c(SCC(=O)N2CCCC2)nc2ccccc2c1=O	KB-V1 cytotox 6.5µM
CCOc1cc(C)nc(NCc2ccccc2)n1	MCF10A rereplic 12µM, SW480 rereplic inconclusive
COc1ccc(/C=N/NC(=O)c2cccc(COCC(F)(F)C(F)F)c2)cc1	KB-V1 cytotox 23.1µM, RORg inh inconclusive
O=C(O)C1Nc2c(O)cc(Cl)c([N+](=O)[O-])c2C2C=CCC12 (centres undefined)	RORg inh 10µM
Cc1cc(=O)cc(C)n1-c1ccccc1N	none
Cc1sc(NC(=O)CSC2=NCCS2)nc1-c1ccccc1	MCF10A rereplic 8.91µM
COc1c(Cl)cc(Cl)cc1/C=N/NC(=O)c1nnn(-c2nonc2N)c1CN1CCC(C)CC1	MCF10A rereplic 5.8µM, KB-V1 cytotox inconclusive, SW480 rereplic inconclusive
CCc1cccc(NC(=O)CCn2nc(C)cc2C)c1	none (no result: MCF10A rereplic, VP16 counter, SW480 rereplic, RORg inh)
COc1cc(NC(=O)C2CC(c3cccc(OC)c3OC)=NO2)cc(OC)c1OC (centres undefined)	MCF10A rereplic 16µM, VP16 counter inconclusive, KB-3-1 cytotox inconclusive, SW480 rereplic inconclusive, RORg inh inconclusive
O=C(OCc1cc(=O)n2nc(-c3cccs3)sc2n1)c1ccc(Cl)cc1	none (no result: MCF10A rereplic, VP16 counter, SW480 rereplic, RORg inh)
CC(C)c1ccc2c(c1)NC(c1ccc(F)cc1)=NC(c1cccs1)=N2	KB-V1 cytotox inconclusive (no result: MCF10A rereplic, VP16 counter, SW480 rereplic, RORg inh)
CN(C)c1ccc(/C=C/c2cc(N(C)C)nc3ccccc23)cc1	KB-3-1 cytotox 0.58µM, KB-V1 cytotox 1.8µM (no result: MCF10A rereplic, VP16 counter, SW480 rereplic, RORg inh)
CN1CCN(C(=S)NC(=O)c2ccc(S(=O)(=O)N3CCOCC3)cc2)CC1	VP16 counter inconclusive, RORg inh 10µM
COc1ccc(C(=O)NCC(c2ccco2)N2CCc3ccccc32)cc1 (centres undefined)	MCF10A rereplic 5.8µM, KB-3-1 cytotox 5.8µM, KB-V1 cytotox 7.3µM, SW480 rereplic inconclusive (no result: VP16 counter, RORg inh)
COCCn1c(SCC(=O)c2ccc(F)cc2)nc2cc(C(=O)NC3CCCC3)ccc2c1=O	none (no result: MCF10A rereplic, VP16 counter, SW480 rereplic, RORg inh)
CCOc1ccc(NC(=O)c2oc(=O)c3ccccc3c2-c2ccc(C)cc2)cc1	none (no result: MCF10A rereplic, VP16 counter, SW480 rereplic, RORg inh)
O=C1CCCCCN1Cc1nnc(SCc2nc3ccccc3s2)n1-c1ccccn1	VP16 counter 7.1µM, RORg inh 2.5µM
COC(=O)c1ccc(OCC2c3cc(OC)c(OC)cc3CCN2C(=O)Cc2ccc(OC)cc2)cc1 (centres undefined)	KB-V1 cytotox inconclusive (no result: MCF10A rereplic, VP16 counter, SW480 rereplic, RORg inh)
COc1ccc(-n2nc3c(N4CCC(C(=O)NCCc5ccccc5C)CC4)nnc(C)c3c2C)cc1	MCF10A rereplic 9.2µM, SW480 rereplic inconclusive
COc1ccc(Nc2nc(N)nc(CSC(=S)N3CCOCC3)n2)cc1	VP16 counter inconclusive, SW480 rereplic inconclusive
O=C(NCCc1ccc2c(c1)OCCO2)c1ccc(F)cc1	KB-V1 cytotox 23.1µM, RORg inh inconclusive (no result: SW480 rereplic)
COc1ccccc1OCCNc1nc2c(c(=O)n(C)c(=O)n2C)n1C	MCF10A rereplic inconclusive, KB-V1 cytotox inconclusive, SW480 rereplic inconclusive
COc1cccc(C=NCCCN=Cc2cccc(OC)c2O)c1O	KB-V1 cytotox inconclusive, RORg inh 7.9µM
Cc1cc(Cl)ccc1OCc1nc(-c2ccc(O)cc2)n[nH]1	VP16 counter 4.5µM, RORg inh inconclusive
COCCCNC(=S)NNC(=O)c1ccccn1	MCF10A rereplic inconclusive, KB-V1 cytotox inconclusive, SW480 rereplic inconclusive, RORg inh 14µM
Cc1cccc(NC(=O)[C@@H](NC(=O)[C@@H]2Cc3ccccc3CN2)C(C)C)c1	KB-V1 cytotox inconclusive, SW480 rereplic inconclusive
Cc1cc(C)cc(NC(=S)NCCCO)c1	none
O=C(CN1C(=O)CCSc2ccccc21)Nc1ccc2c(c1)OCO2	KB-V1 cytotox 18.4µM
